High-throughput results: PubChem, National Center for Advancing Translational Sciences (NCATS)
DT40 TDP1 CPT – DT40-hTDP1 cell growth loss with CPT; chicken DT40 Tdp1-/-;hTDP1 cells + 20 nM CPT, ATP luminescence, 48 h; Potency, µM (series often up to 46.2 µM), actives largely listed as inhibitors; 12% of 420,000 active; also: nearly all actives have a fitted effect of over 55% in size
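Cell growth measured by CellTiter-Glo luminescence after a minimum 48 h, 37 C compound exposure with 20 nM CPT in Tdp1-knockout DT40 cells stably expressing hTDP1, seeded 400/well; qHTS titration format.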
TDP1 cell noCPT – qHTS for Inhibitors of human tyrosyl-DNA phosphodiesterase 1 (TDP1): qHTS in cells in absence of CPT; DT40 Tdp1-/- hTDP1 cells, no CPT, ATP luminescence, 48 h; Potency, µM (titrated, usually from 46.2 µM), usual class: inhibitors; 15% of 420,000 active; AID 686978, 2013; also: nearly all actives have a fitted effect of over 55% in size
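Chicken DT40 Tdp1-/- cells complemented with human TDP1, screened without camptothecin (DMSO vehicle only), 400 cells/well. Compounds pin-transferred, cells incubated at 37 °C for at least 48 hr. Growth read as ATP-dependent luminescence (CellTiter-Glo, 30 min at RT).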
uPA surface inh – inhibitors of cell surface uPA generation | Potency, µM (series often up to 38.3 µM), most hits filed as inhibitors | 0.31% of 330,000 active | cell surface uPA generation assay, qHTS | AID 540303; active = well fitted inhibition curve with a large enough effect; inconclusive = small, poorly fitted or top-dose-only effect; inactive = no such curve, though single readings can be large or run the other way; tested in mouse RAW 264.7 cells; also: nearly all actives have a fitted effect of over 55% in size
HT1080-NT tox – kills 2HG-producing HT-1080-NT fibrosarcoma cells; Potency, µM (series often up to 46.1 µM), hits mostly cytotoxic; 1.6% of 360,000 active; HT-1080-NT fibrosarcoma viability, CellTiter-Glo ATP luminescence, 48 h;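 also: NT is the 2HG producing partner of a matched IDH1 knockdown line; nearly all actives have a fitted effect of over 55% in size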
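A 48-hour cytotoxicity screen used HT-1080-NT cells plated 2 hours before compound delivery. ATP-based CellTiter-Glo luminescence measured viability, normalized to DMSO and no-cell controls.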
IL-1B inflam inh – blocks inflammasome-driven IL-1 beta release. AID 743279. 4.7% of 360,000 active. THP-1 LPS/ATP IL-1B secretion, AlphaLISA, 16 h; hits give low values. activity change, % at 57.5 µM; in the data active = activity change below about -50%; inconclusive = mostly about -30% to -49%
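THP-1 cells pretreated 1 hr with compounds (up to 57.5 uM final), then stimulated with LPS (250 ng/mL final) plus ATP (1.25 mM final); secreted IL-1B measured by AlphaLISA after 16 hr, decreased signal indicating inhibition.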
HT1080 IDH1KD tx – toxicity to HT-1080 IDH1 knockdown cells (counter line); HT-1080 IDH1 knockdown viability, ATP luminescence, 48 h; Potency, µM (series often up to 46.1 µM), usual class: cytotoxic; 2% of 360,000 active
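Knockdown cells (IDH1KD HT-1080) received compounds 2 h after plating at 750 cells/well and were kept 48 h at 37 °C in 5% FBS RPMI. A CellTiter-Glo luminescence read gave % activity for curve fitting.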
Large screens that a line does not name were inactive. Compounds with a hit are over-represented: about 19% of the library has one in this group of screens. Unless noted, calls follow the shape of the dose curve; as a rule, active = well fitted curve in the direction sought with a large enough effect; inconclusive = small, poorly fitted or top-dose-only effect, or another doubt; inactive = no such curve, though single readings can be large; an effect the other way counts as inactive or inconclusive.

COc1ccc(-c2csc(C(C)(NC(C)=O)c3ccccc3)n2)cc1 (centres undefined)	DT40 TDP1 CPT inconclusive, TDP1 cell noCPT 16.4µM (no result: uPA surface inh)
CCC(=O)N1Cc2cc(C(=O)NCCOC)nc(-c3cccc(-c4ccc(C#N)cc4)c3)c2[C@H]1CCO	TDP1 cell noCPT inconclusive (no result: uPA surface inh)
Cc1cc(-c2nnc(SCC(=O)Nc3cccc(F)c3)n2N)n[nH]1	none
CSC[C@H]1CN(c2ccccc2)C(=O)[C@@H]1CC(=O)Nc1ccccc1	DT40 TDP1 CPT inconclusive, TDP1 cell noCPT inconclusive (no result: uPA surface inh)
Cc1cc(NC(=O)c2ccc(Cl)c(S(=O)(=O)N3CCCCC3)c2)no1	TDP1 cell noCPT inconclusive, HT1080 IDH1KD tx inconclusive
CCC(=O)OCC(=O)Nc1ccc(OC)cc1[N+](=O)[O-]	none
N=c1n(CC(=O)c2ccc(Br)cc2)c2ccccc2n1Cc1ccccc1	DT40 TDP1 CPT 5.2µM, TDP1 cell noCPT 6.5µM, IL-1B inflam inh -101
Cc1ccc(C(=O)N(CC(=O)Nc2sc(C)c(C)c2C(N)=O)C2CCCC2)cc1	DT40 TDP1 CPT 21µM, TDP1 cell noCPT 18µM
CCOC(=O)c1cc(-c2ccccc2)sc1NC(=O)CC(C)C	TDP1 cell noCPT inconclusive
CCOc1ccc(OCc2ccc(C(=O)NC(C)(C)C)o2)cc1	DT40 TDP1 CPT 7.31µM, TDP1 cell noCPT inconclusive, IL-1B inflam inh inconclusive
O=[N+]([O-])c1ccc(Nc2cccc3c2[nH]c2c(-c4ccccc4)nccc23)c([N+](=O)[O-])c1	DT40 TDP1 CPT inconclusive, TDP1 cell noCPT inconclusive
N=c1n(Cc2ccccc2)c2ccccc2n1CC(O)c1ccco1 (centres undefined)	DT40 TDP1 CPT 21µM, TDP1 cell noCPT 23µM
Cc1cccc(C)c1-n1nnnc1C(c1ccnc2ccccc12)N1CCN(c2ccccc2F)CC1 (centres undefined)	DT40 TDP1 CPT inconclusive, TDP1 cell noCPT inconclusive (no result: uPA surface inh)
Cc1onc(-c2ccccc2)c1C(=O)N/N=C/c1cc(Br)c(Br)o1	DT40 TDP1 CPT inconclusive, TDP1 cell noCPT inconclusive, IL-1B inflam inh -93, HT1080 IDH1KD tx inconclusive
O=C(CCNC(=O)C1CCN(S(=O)(=O)c2ccc(F)cc2)CC1)Nc1ccccc1	IL-1B inflam inh inconclusive
COc1ccc(CNC(=O)C2CCCN(S(=O)(=O)N3CCC(C)CC3)C2)c(OC)c1 (centres undefined)	none
CC(CC(=O)Nc1ccc2c(c1)OCCO2)c1ccccc1 (centres undefined)	DT40 TDP1 CPT inconclusive
COc1ccc(CN(CC(=O)NC2CCCC2)C(=O)c2ccc(-c3ccccc3)[nH]2)cc1	TDP1 cell noCPT inconclusive, HT1080-NT tox inconclusive, IL-1B inflam inh -67.9
O=[N+]([O-])c1ccc2nc(/C=C/c3ccc(Cl)cc3)[nH]c2c1	DT40 TDP1 CPT 21µM, TDP1 cell noCPT 18µM, uPA surface inh inconclusive, HT1080-NT tox inconclusive, IL-1B inflam inh -94, HT1080 IDH1KD tx inconclusive
CC(C)(C)c1nnc(NC(=O)C2CC(=O)N(CCc3ccc(F)cc3)C2)s1 (centres undefined)	none
O=C(Cc1ccc(Br)cc1)Nc1ccc(S(=O)(=O)NCC2CCCO2)cc1 (centres undefined)	DT40 TDP1 CPT 11.6µM, TDP1 cell noCPT 18.4µM
CC(=O)Oc1ccc2ccc3ccc(C(C)=O)cc3c2c1	DT40 TDP1 CPT inconclusive, TDP1 cell noCPT 18µM, IL-1B inflam inh inconclusive, HT1080 IDH1KD tx inconclusive
Cc1ccc(S(=O)(=O)NCc2ccncc2)cc1	DT40 TDP1 CPT 4.1µM, TDP1 cell noCPT 3.7µM, HT1080 IDH1KD tx 6.5µM
CC(C)(CO)NCC(=O)Nc1cc(C(F)(F)F)cc(NC(=O)CNC(C)(C)CO)c1Cl	none
COCCCn1c(=O)c2sccc2n2c(CCCC(=O)Nc3cccc(C(F)(F)F)c3)nnc12	DT40 TDP1 CPT 16µM, TDP1 cell noCPT 21µM (no result: uPA surface inh, HT1080-NT tox, IL-1B inflam inh, HT1080 IDH1KD tx)
O=C(Nc1ccccc1)c1cc(C2CCCCN2C(=O)c2ccc3c(c2)CCO3)on1 (centres undefined)	DT40 TDP1 CPT 23µM, TDP1 cell noCPT 18µM (no result: uPA surface inh)
CC(=O)NC(C)(c1ccccc1)c1nc(-c2cccc(C(F)(F)F)c2)cs1 (centres undefined)	DT40 TDP1 CPT inconclusive, TDP1 cell noCPT 14.6µM, HT1080-NT tox inconclusive (no result: uPA surface inh)
COc1ccc(-c2nc3cnc(OC)nc3n(CCc3ccccc3)c2=O)cc1	none (no result: uPA surface inh, HT1080-NT tox, IL-1B inflam inh, HT1080 IDH1KD tx)
COc1ccc(C(=O)N2CCN(c3ccccc3Cl)CC2)cc1S(=O)(=O)NC1CC1	DT40 TDP1 CPT inconclusive, TDP1 cell noCPT 4.1µM
